Bioassay records deposited in PubChem by Buhrlage Lab, Dana-Farber Cancer Institute and Novartis Institutes for BioMedical Research (Cambridge, Mass).
USP17 inh: inhibitors of human USP17 deubiquitinase | A8MUK1 | purified USP17, Ub-rhodamine cleavage fluorescence, 3 h | inhibition, % at 50 µM | 47,000 compounds, 6.5% hits
USP28 inh: human USP28 deubiquitinase inhibition; Q96RU2; purified USP28, Ub-rhodamine cleavage fluorescence, 30 min; inhibition, % at 25 µM; 47,000 compounds, 3% hits; AID 1645857
OTUD3 inh: human OTUD3 deubiquitinase inhibition | inhibition, % at 25 µM | 47,000 compounds, 0.7% hits | AID 1645858 | purified OTUD3, Ub-rhodamine fluorescence, 2 h
Target sequence (Q5T2D3 whole entry, looked up): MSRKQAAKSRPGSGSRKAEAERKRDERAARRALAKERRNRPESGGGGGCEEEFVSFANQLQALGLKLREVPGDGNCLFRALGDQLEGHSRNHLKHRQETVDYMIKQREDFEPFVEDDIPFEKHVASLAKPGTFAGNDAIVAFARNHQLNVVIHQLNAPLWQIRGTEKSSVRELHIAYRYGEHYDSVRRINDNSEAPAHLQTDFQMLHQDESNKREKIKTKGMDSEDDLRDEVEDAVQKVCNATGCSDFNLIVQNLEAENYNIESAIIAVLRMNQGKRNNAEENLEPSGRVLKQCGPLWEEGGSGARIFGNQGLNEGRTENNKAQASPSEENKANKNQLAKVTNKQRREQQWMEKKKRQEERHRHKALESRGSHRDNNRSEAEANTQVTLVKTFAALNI
USP30 block: human USP30 deubiquitinase inhibition. Q70CQ3. purified USP30, Ub-rhodamine cleavage fluorescence. inhibition, % at 25 µM. 47,000 compounds, 5.3% hits. AID 1645860
Active calls of the source: *; . = not tested or not shown. An excerpt weighted towards active compounds, which were near 11% of everything screened. Rule as the data show it: active = inhibition above about 30%; inactive = the rest.

SMILES	USP17 inh	USP28 inh	OTUD3 inh	USP30 block
CCN1C(=O)COc2ccc(-c3noc(-c4ccn(CC)n4)n3)cc21	11	0	6	0
Cc1cccc(N2CCN(C(=O)CCn3c(=O)[nH]c4ccccc4c3=O)CC2)c1C	46*	10	20	36*
Cc1cc(C)c2c(c1)cc(C)c1nn(CC(N)=O)c(=O)n12	6	0	2	10
O=C(NCc1ccc2c(c1)OCO2)c1ccccc1OCc1ccc(F)cc1	33*	17	20	31*
COc1ccc(CNS(=O)(=O)c2ccc3[nH]c(=O)ccc3c2)cc1	47*	.	1	.
COC(=O)c1ccccc1NC(=O)C1CCCN(c2nnc(-n3cccc3)s2)C1 (configuration not stated)	.	18	28	36*
CC(=O)Nc1ccc(C2=CSC3=NS(=O)(=O)CCN23)cc1	9	13	23	32*
O=C(Nc1ccccc1Oc1ccccc1)c1cccc(N2C(=O)CCS2(=O)=O)c1	-7	21	9	-7
O=C(c1ccc(COc2cccc3ccccc23)o1)N1CCC(Cc2ccccc2)CC1	68*	0	-8	-83
Nc1cc(S(=O)(=O)N2CCOCC2)ccc1OCC(F)(F)F	4	-11	-4	0
O=S(=O)(Nc1nnc(C2CC2)s1)c1cccc2nonc12	37*	.	1	.
COc1ccc(Cl)cc1NC(=O)COC(=O)C(Cc1c[nH]c2ccccc12)NC(=O)c1ccccc1Cl (configuration not stated)	20	4	14	31*
O=C(Cn1c(=O)[nH]c2c(-c3ccccc3)c[nH]c2c1=O)NCc1ccco1	45*	.	1	.
O=C(CN1CCc2[nH]c3c(F)c(Cl)ccc3c(=O)c2C1)NCc1ccc2c(c1)OCO2	46*	7	-2	32*
CCSc1ncc2c(=O)n(CC(=O)NC3CCCCC3)cnc2n1	-66	-17	-9	-60
O=C(Nc1nccn(-c2cccc(F)c2)c1=O)c1cccc(F)c1	-4	0	1	1
Cc1noc(C)c1CCn1ccc2ccn(Cc3cccnc3)c2c1=O	5	9	13	4
COc1ccc(-c2cc(C(=O)NCC(c3ccc(C)cc3)N3CCCC3)no2)cc1 (configuration not stated)	-31	-27	-25	-99
Cc1cc(C)cc(NC(=O)c2c(C)oc3nc[nH]c(=O)c23)c1	33*	5	2	-9
Cc1ccc(NC(=O)c2nnn(-c3ccccc3)n2)cc1F	5	56*	12	6
COC(=O)C12Oc3cc4c(c(O)c3C(O)=C1C(=O)CCC2O)C1C=CC2(C4)C(=O)c3cc(C)cc(O)c3C(O)=C2C1=O (configuration not stated)	48*	30	18	-63
O=c1c(S(=O)(=O)c2cc(F)cc(F)c2)c[nH]c2cc(Cl)ccc12	52*	1	4	29
CCOc1ccc(-n2c(SCC(=O)Nc3ccc(C)cc3)nnc2-c2c[nH]c3ccccc23)cc1	63*	18	12	56*
COc1ccc(Cn2nnc(-c3cccc(Cl)c3)n2)cc1F	1	35*	1	-11
COc1ccc2ncc(S(=O)(=O)c3ccccc3)c(N3CCN(C)CC3)c2c1	4	10	14	11
SMILES	USP17 inh	USP28 inh	OTUD3 inh	USP30 block
O=C(Cc1cccc(Cl)c1)Nc1cc(-c2ccccn2)no1	-9	0	-13	-16
CC1Oc2ccc(NC(=O)c3cccc(S(=O)(=O)N4CCc5ccccc5C4)c3)cc2NC1=O (configuration not stated)	31*	10	-6	-14
O=C(Nc1cccc(Br)c1)Nc1cccc(-c2nnc(-c3ccccc3)o2)c1	20	12	17	20
O=S(=O)(Nc1cc(-c2ccncc2)no1)c1ccc(Cl)cc1	1	0	-2	0
COc1cc(OC)c2cc(C(=O)N[C@@H](Cc3ccccc3)C(=O)O)n(C)c2c1	36*	5	0	0
COc1ccc(CCNC(=O)C(=O)NCc2ccc(Cl)cc2)cc1OC	41*	17	7	24
N#Cc1c(C(F)(F)F)cc(-c2ccccc2)nc1N1CCOCC1	30*	-5	0	0
O=C(Nc1ccc(Br)cc1)C1Cc2ccccc2CN1C(=O)c1ccccc1 (configuration not stated)	14	18	11	25
Cc1nc(-c2ccc(C(=O)NC3CCCC3)cc2)no1	1	1	0	8
